# Screens deposited in PubChem BioAssay by Broad Institute.
# Not all results are given here.
# aSyn 5UTR act: Activators via SNCA 5'UTR binding, MLPCN; activity score, % (tested at 7.5 µM), hits read low; AID 1814; alpha-synuclein 5'UTR reporter, activators screen; 7.1% of 300,000 active; in the data active = activity score below about -60%
# Active calls of the source: *.
SMILES,aSyn 5UTR act
O=C(CNS(=O)(=O)c1cccs1)N1CCc2ccccc2C1,-72*
COc1ccc2nc(-c3ccccc3)cc(OC)c2c1,-107*
O=[N+]([O-])c1ccc2nc(-c3ccccc3)oc2c1,-224*
CCOC(=O)c1sc(NC(=O)CSc2nc3c(cc2C#N)CCCCCC3)c(C#N)c1C,-74*
Cc1ccc(-c2cc(-c3cccs3)[nH]n2)c(O)c1,-128*
CC1=C/C(=C\C=C(C#N)C#N)N(C)c2ccccc21,-102*
CCOC(=O)c1sc(NC(=O)/C=C/c2ccccc2)nc1C,-95*
CCc1ccc(-c2cn3c(n2)SCC3)cc1,-99*
Cc1cccc(OCCN2C(=O)c3ccccc3C2=O)c1,-67*
Nc1nc(N2CCN(c3ccccn3)CC2)nc2ccccc12,-118*
Cc1cc(C)nc(N/N=C/c2ccccc2)n1,-73*
CC(=O)Nc1ccc(NC(=O)COc2ccc(Cl)cc2Cl)cc1,-117*
CCC(C)NC(=O)c1cc(-c2ccc3c(c2)OCO3)on1 (stereo not drawn),-141*
O=C(Cn1cnc2ccccc2c1=O)c1ccc(Cl)cc1,-90*
CCOC(=O)Cc1csc(NC(=O)c2c(O)c3ccccc3n(CC(C)C)c2=O)n1,75
c1ccc(SCc2nc3ccccc3[nH]2)cc1,-133*
CN1CCN(c2ccc(NC(=S)NC(=O)c3cccc4c(Cl)cccc34)cc2)CC1,-128*
Cc1ccc(C(=O)Nc2c3c(nn2C(C)(C)C)CS(=O)(=O)C3)cc1[N+](=O)[O-],-79*
COC(=O)c1ccccc1N/C=C/C(=O)c1ccc(Br)cc1,-132*
O=C(COc1ncnc2cc(Cl)ccc12)c1ccc2c(c1)OCCO2,-92*
COc1ccc(Nc2oc(-c3ccccc3)nc2C#N)cc1,-112*
CCOC(=O)c1ccc2c(c1)[nH]c(=S)n2CC,-64*
CC1CCCCC1NC(=O)/C=C/c1nc2ccccc2s1 (stereo not drawn),-148*
O=C(Nc1nnc(CC2=CCCCC2)s1)c1cccs1,-93*
COc1ccc(-c2cc(C(=O)NCC(C)C)no2)cc1,-99*
SMILES,aSyn 5UTR act
O=C(c1ccccc1Oc1nnnn1-c1ccccc1)N1CCOCC1,-77*
CN1CCN(S(=O)(=O)c2cccc(C(=O)Nc3sc4c(c3-c3nc5ccccc5[nH]3)CCCC4)c2)CC1,-109*
Cc1ccc(N/N=C2\CS(=O)(=O)N(C)c3ccsc32)cc1,-149*
O=C(N=C1c2ccccc2CN1c1ccc(F)c(Cl)c1)c1cccnc1Cl,-106*
CC(=O)Oc1ccc(C(=O)[C@H]2[C@H]3C(=O)N(c4ccc(C)cc4)C(=O)[C@H]3[C@@H]3C=CC=NN32)cc1,-62*
CC(C)CNC(=O)c1cc(-c2ccco2)on1,-137*
O=C(COc1ccc(Cl)cc1Cl)NC1CCSC1=O (stereo not drawn),-86*
Cc1cccc2nc(CSc3nc4ccccc4o3)cn12,-89*
O=C(CNC(=O)c1cn2ccccc2n1)Nc1ccc(F)c(F)c1,-209*
O=C(Nc1ccc2nc(-c3cccs3)[nH]c2c1)c1cccs1,-223*
Cc1cc(C)c2nc(NNC(=O)c3ccc(S(=O)(=O)N4CCc5ccccc5C4)cc3)sc2c1,75
COc1ccc(CC(=O)N2CCC(c3ccccc3)C2)cc1 (stereo not drawn),-65*
CCOC(=O)C(C)Oc1cccc2c(=O)n(CC(=O)NCc3ccc(F)cc3)ccc12 (stereo not drawn),68
O=C(OCc1nc2ccccc2s1)c1ccco1,-97*
CCC(C)c1ccc(NC(=O)Nc2cnccn2)cc1 (stereo not drawn),-188*
Cc1ccc(NC(=O)C(=O)NC2CCCCC2)cc1,-149*
CC(=O)c1cccc(NC(=O)c2noc3c2CCc2ccccc2-3)c1,-168*
CCCNC(=O)c1ccccc1NC(=O)c1ccc2c(c1)NC(=O)C(C)S2 (stereo not drawn),-96*
COc1ccc2nc(SCC(=O)/C(C#N)=C(\C)N)[nH]c2c1,-76*
COc1cccc(-c2ncc3ccccn23)c1,-124*
CCOc1cccc2sc(NC(=O)c3ccc(Br)s3)nc12,-81*
N#Cc1c(NC(=O)C2CCCO2)sc2c1CCCCCC2 (stereo not drawn),-98*
Cc1nc(NC(=O)/C=C/c2ccccc2)sc1C(=O)NCCO,-67*
CCCCC(=O)Nc1sc2c(c1C(N)=O)CCC2,-85*
CC(CC(=O)NCc1ccccc1)C1CCCO1 (stereo not drawn),-62*
SMILES,aSyn 5UTR act
CS(=O)(=O)NCc1ccc(C(=O)NCCOc2ccccc2)cc1,-120*
O=C(Nc1cccc([N+](=O)[O-])c1)c1[nH]ncc1Cl,-227*
CC(C)CC(/C(O)=C(\C#N)c1nc2ccccc2[nH]1)N1C(=O)c2ccccc2C1=O (stereo not drawn),65
COC(=O)c1cccc(CSc2nc3ccccc3[nH]2)c1,-72*
CCOC(=O)C1(Cc2ccccc2Cl)CCN(C(=O)CN2CCOC2=O)CC1,-145*
COc1ccc(N2CCN(S(=O)(=O)CCNC(=O)Cc3ccc([N+](=O)[O-])cc3)CC2)cc1,65
O=C(COC(=O)c1ccc(O)cc1)Nc1cccc(S(=O)(=O)N2CCCCC2)c1,29
CC(C)(C)C1CCc2c(C(=O)N/N=C/c3cccs3)csc2C1 (stereo not drawn),-97*
COc1ccc(N/C=C\C(=O)c2ccc3ccccc3c2)cc1,-212*
CC(=O)O[C@H]1C(=O)[C@@]2(C)C([C@H](OC(=O)c3ccccc3)[C@]3(O)C[C@H](OC(=O)[C@H](O)[C@@H](NC(=O)c4ccccc4)c4ccccc4)C(C)=C1C3(C)C)[C@]1(OC(C)=O)CO[C@@H]1C[C@H]2O (stereo partly drawn),102
OCCCCCN=c1cc(-c2ccccc2)oc2ccc(Cl)cc12,-747*
COc1ccccc1C(O)Cc1nc2ccccc2n1C (stereo not drawn),-87*
O=C(c1ccc(S(=O)(=O)c2cccc(Cl)c2)c([N+](=O)[O-])c1)N1CCN(c2ccccn2)CC1,-62*
C=CCC1(CC=C)CCCN1C(=O)C1CCC(=O)N(CCc2ccccc2)C1 (stereo not drawn),-181*
O=C(Oc1c(CN2CCOCC2)cc(Cl)c2cccnc12)c1cccs1,108
Cc1nnc2ccc(-c3ccc(NC(=O)c4ccco4)cc3)nn12,-254*
COC(=O)c1ccc(COn2nnc3ccccc32)cc1,-130*
CCOc1ccc(-c2nnc(-c3ccc(OC)cc3)o2)cc1,-76*
CCCCNC(=O)N(C)c1nc2ccccc2s1,-133*
Cc1c(NC(=S)Nc2ccccc2C(F)(F)F)cccc1[N+](=O)[O-],-65*
O=C(c1cc(COc2ccc(F)cc2F)on1)N1CC2C[C@@H]3CC1C[C@H](C2)C3,-97*
O=C(Cn1nnc(-c2ccccc2Cl)n1)N1CCCCC1,-98*
Cc1ccc(C(=O)Nc2cnc3ccccn3c2=O)cc1,-120*
CN(C)S(=O)(=O)Oc1cccc(C(=O)Nc2ccc(Cl)cc2)c1,-129*
Cc1cc(C(=O)Nc2ccc3c(c2)OCO3)cs1,-233*
SMILES,aSyn 5UTR act
O=C(CSc1nnnn1-c1ccccc1)NC(=O)Nc1ccc2c(c1)OCCO2,-86*
Cc1cc(C(=O)NCCC2=CCCCC2)no1,-81*
CCOC(=O)c1cnc(SCc2ccc(C)cc2)nc1N,-179*
CCC(=O)Nc1nc(C)c(-c2csc(Nc3ccccn3)n2)s1,-122*
CCCC/C(=N\NC(=O)c1ccc(Br)o1)c1ccccc1,-69*
Cc1cccc(C(=O)Nc2cccc(C(=O)N/N=C/c3ccc4c(c3)OCO4)c2)c1,-109*
CC(SC1=NCCS1)C(=O)Nc1nnc(-c2ccc(Cl)cc2)s1 (stereo not drawn),-63*
CCOc1ccc(OCc2ccc(C(=O)NCc3ccncc3)o2)cc1,-67*
FC(F)(F)c1ccc(-c2nnc(-c3cccnc3)o2)cc1,-88*
CCc1cc(C(c2ccc(OC)c(OC)c2)N2CCOCC2)c(NC(=O)c2ccccc2)s1 (stereo not drawn),-62*
